Test results published in the supplement of paper PMC3334620.
Whole data set: some 33,000 sequences, median “E-score (-0.5 to 0.5)” near -0.0059, cut for the highest 2% near 0.26. The sample as a whole holds a higher share of the highest values than the screen did.

Target: T1, Cin5 (UniProt P40917)
T1 sequence: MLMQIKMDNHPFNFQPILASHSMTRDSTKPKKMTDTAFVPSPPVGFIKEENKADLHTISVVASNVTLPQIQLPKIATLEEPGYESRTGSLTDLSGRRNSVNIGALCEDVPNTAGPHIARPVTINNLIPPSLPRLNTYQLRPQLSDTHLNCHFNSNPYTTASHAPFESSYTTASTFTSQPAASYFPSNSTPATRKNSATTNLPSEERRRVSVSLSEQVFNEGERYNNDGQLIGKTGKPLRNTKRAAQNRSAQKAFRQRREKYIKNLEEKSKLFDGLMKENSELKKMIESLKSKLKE
Test: PBM E-score (8-mer binding enrichment) (E-score (-0.5 to 0.5)); higher = stronger / more preferred TF binding
Conditions: protein concentration: 100 nM; construct: GST-full length
Method in brief: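 Universal all-10-mer Agilent arrays, fresh or stripped once, were converted to double-stranded form by primer extension. GST-tagged yeast transcription factors from PURExpress in vitro transcription/translation, full-length or DNA-binding domain only, were applied at about 100-200 nM and detected with fluorescent anti-GST. After masliner normalisation, the Universal PBM Analysis Suite scored each ungapped eight-base word together with its reverse complement by E-score.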

Going from ATAATCGG to ATAATCAC, the “PBM E-score” value falls from 0.291 to 0.233.

First: AAAATCAG
Second: ATAATCAA
The “PBM E-score” value of the first is lower: 0.00782 for the first, 0.227 for the second.

Compared with ATAATCAG, CTAATCAG is lower in “PBM E-score” value: 0.285 for the first, 0.14 for the second.

Compared with ATAATCAT, ATAATCGA is lower in “PBM E-score” value: 0.377 for the first, 0.178 for the second.

First: ATAATCGC
Second: AAAAGGGA
The “PBM E-score” value of the first is higher: 0.187 for the first, -0.1 for the second.

Going from CAATCTTA to CCGGGTCG, the “PBM E-score” value falls from 0.0906 to -0.131.

Going from CAGGAGCG to AACCCATA, the “PBM E-score” value rises from -0.0881 to 0.29.

Compared with AACCCATT, GACCCATA is higher in “PBM E-score” value: 0.114 for the first, 0.222 for the second.

First: AGAACTTC
Second: AGCTATTG
The “PBM E-score” value of the first is lower: -0.217 for the first, 0.01 for the second.

First: AGTGGAAA
Second: CGTGGAAG
The “PBM E-score” value of the first is lower: 0.0448 for the first, 0.129 for the second.

Compared with CGTGGAAA, CACTATGG is lower in “PBM E-score” value: 0.28 for the first, -0.15 for the second.

Compared with GTAATAAA, GTAATATA is higher in “PBM E-score” value: 0.2 for the first, 0.323 for the second.

Going from CTAATATA to ATAATATA, the “PBM E-score” value rises from 0.0911 to 0.345.

Compared with ATAATAGA, ATAATAAG is higher in “PBM E-score” value: 0.221 for the first, 0.225 for the second.

Going from CCAATATA to ATAATATG, the “PBM E-score” value rises from 0.0434 to 0.289.

Going from ACAATATA to ATAATATC, the “PBM E-score” value falls from 0.269 to 0.221.

First: AGAATATA
Second: GCAATATA
The “PBM E-score” value of the first is lower: 0.105 for the first, 0.185 for the second.

Going from GAGCTCCA to AAGGCCCT, the “PBM E-score” value falls from -0.092 to -0.136.

First: CTTAGTGA
Second: CCCCCTTA
The “PBM E-score” value of the first is higher: 0.0718 for the first, -0.342 for the second.

First: AGTATCAC
Second: ATATAATA
The “PBM E-score” value of the first is lower: 0.0484 for the first, 0.303 for the second.

Going from CTATAATA to GTATAATA, the “PBM E-score” value rises from 0.114 to 0.253.

Compared with AACCCCTT, CTCCCCAA is higher in “PBM E-score” value: -0.0504 for the first, -0.00166 for the second.

Compared with CATCTGCC, ATGTTTTC is higher in “PBM E-score” value: -0.0681 for the first, 0.121 for the second.

Going from CCTGGGAG to ACTCCCGC, the “PBM E-score” value rises from -0.176 to -0.0164.
